Test [1] has as its target Paired box protein Pax-6 (Homo sapiens) (UniProt P26367). Kind of test: ATG_Pax6_CIS: Attagene CIS-FACTORIAL HepG2 Assay for human Paired Box 6 (PAX6) (AID 2282956). The note with it: HepG2 CIS-FACTORIAL PAX6 reporter transcription, RNA readout; actives raise or lower the signal. Put shortly:
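HepG2 cells transiently transfected with multiplexed cis-promoter reporter units (endogenous TF activity) were dosed for 24 h. Reporter mRNA was quantified by RT-PCR, 6-FAM labeling, HpaI digestion and capillary electrophoresis; bidirectional fitting versus DMSO baseline.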

Test [2] is described as follows: ATG_PXRE_CIS: Attagene CIS-FACTORIAL HepG2 Assay for human Pregnane X Receptor Element (PXRE) (AID 2282957). The note with it: HepG2 Attagene CIS-FACTORIAL PXRE reporter, mRNA; actives raise or lower the signal. Put shortly:
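Cells: HepG2, transiently transfected reporter units under cis promoter control. Exposure: 24 h. Detection: reporter mRNA via RT-PCR/CE fluorescence; bidirectional fitting, DMSO-referenced.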

Test [3] in a line: ATG_PPRE_CIS: Attagene CIS-FACTORIAL HepG2 Assay for human Peroxisome Proliferator-activated Response Element (PPRE) (AID 2282958). Conditions: HepG2 PPRE cis-element reporter, Attagene transcription factor profiling; actives raise or lower the signal. Put shortly:
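HepG2 cells transiently transfected with multiplexed cis-element reporter units measure endogenous transcription factor activity. After 24 h compound exposure, reporter mRNA is quantified by RT-PCR, 6-FAM labeling, HpaI digestion and capillary electrophoresis; bidirectional fits are made against DMSO baseline.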

A short description of test [4]: ATG_RORE_CIS: Attagene CIS-FACTORIAL HepG2 Assay for human RAR-related Orphan Receptor Element (RORE) (AID 2282959). The note with it: HepG2 Attagene cis-factorial RORE reporter, mRNA; actives raise or lower the signal. Put shortly:
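HepG2 cells transiently transfected with multiple cis-element reporter transcription units, exposed to chemical for 24 h. Reporter mRNA quantified by RT-PCR, 6-FAM primer-extension labeling, HpaI digestion and capillary electrophoresis; bidirectional fit versus DMSO baseline.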

Test [5] is described as follows: ATG_Sox_CIS: Attagene CIS-FACTORIAL HepG2 Assay for human SRY-box transcription factor (SOX) (AID 2282960). Conditions: HepG2 Attagene cis-factorial SOX reporter, mRNA; actives raise or lower the signal. Put shortly: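 HepG2 cells transiently transfected with cis-element-driven multiple reporter transcription units, dosed 24 h; reporter mRNA measured by RT-PCR, FAM labelling, HpaI digestion and capillary electrophoresis. Bidirectional fit versus DMSO baseline.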

Test [6] deals with Transcription factor Sp1 (Homo sapiens) (UniProt P08047). Kind of test: ATG_Sp1_CIS: Attagene CIS-FACTORIAL HepG2 Assay for human Specificity Protein 1 (Sp1) (AID 2282961). The note with it: HepG2 Sp1 cis-reporter transcription, actives raise or lower the signal. Put shortly: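 HepG2 cells transiently transfected with multiple reporter transcription units driven by cis-regulatory elements; Sp1-responsive reporter mRNA measured 24 h after dosing by RT-PCR and capillary electrophoresis fluorescence, fitted bidirectionally against DMSO baseline.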
Sequence of Transcription factor Sp1 (Homo sapiens) (P08047 whole entry, looked up): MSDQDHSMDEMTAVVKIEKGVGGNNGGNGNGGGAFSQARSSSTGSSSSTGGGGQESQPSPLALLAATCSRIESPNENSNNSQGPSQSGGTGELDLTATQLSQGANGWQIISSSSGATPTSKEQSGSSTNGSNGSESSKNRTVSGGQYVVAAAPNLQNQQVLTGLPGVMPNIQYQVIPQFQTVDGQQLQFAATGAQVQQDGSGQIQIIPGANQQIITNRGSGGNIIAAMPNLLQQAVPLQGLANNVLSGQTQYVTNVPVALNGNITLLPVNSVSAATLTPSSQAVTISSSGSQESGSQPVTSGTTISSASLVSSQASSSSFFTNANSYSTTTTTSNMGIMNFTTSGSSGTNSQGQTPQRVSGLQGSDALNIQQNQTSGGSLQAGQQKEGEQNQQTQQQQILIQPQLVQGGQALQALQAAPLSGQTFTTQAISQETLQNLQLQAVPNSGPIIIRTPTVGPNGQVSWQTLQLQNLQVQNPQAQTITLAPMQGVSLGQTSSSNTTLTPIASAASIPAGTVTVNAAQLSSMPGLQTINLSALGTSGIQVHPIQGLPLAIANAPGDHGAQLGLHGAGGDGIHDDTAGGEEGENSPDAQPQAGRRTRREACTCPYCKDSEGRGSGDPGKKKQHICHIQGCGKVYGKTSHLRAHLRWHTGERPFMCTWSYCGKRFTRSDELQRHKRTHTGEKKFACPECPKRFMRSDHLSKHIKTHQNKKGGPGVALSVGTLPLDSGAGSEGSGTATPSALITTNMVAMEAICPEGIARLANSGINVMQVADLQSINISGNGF

Test [7] in a line: ATG_SREBP_CIS: Attagene CIS-FACTORIAL HepG2 Assay for human Sterol Regulatory Element Binding (SREBP) (AID 2282962). Conditions: HepG2 Attagene cis-factorial SREBP reporter, mRNA; actives raise or lower the signal. Put shortly:
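HepG2 cells transiently transfected with multiplexed cis-element reporter units report endogenous transcription factor activity. After 24 h of chemical exposure, reporter mRNA was quantified by RT-PCR, 6-FAM labelling, HpaI digestion and capillary electrophoresis; bidirectional fits used DMSO as baseline.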

In test [8] the target is Signal transducer and activator of transcription 3 (Homo sapiens) (UniProt P40763). In words: ATG_STAT3_CIS: Attagene CIS-FACTORIAL HepG2 Assay for human Signal Transducer and Activator of Transcription 3 (STAT3) (AID 2282963). Conditions: HepG2, Attagene cis-factorial STAT3 reporter transcription; actives raise or lower the signal. Put shortly: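 Endogenous STAT3-responsive cis-element activity was read in transiently transfected HepG2 cells after 24 h treatment. Reporter transcripts were quantified via RT-PCR and capillary electrophoresis, with DMSO as negative control and bidirectional curve fitting.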
Sequence of Signal transducer and activator of transcription 3 (Homo sapiens) (P40763 whole entry, looked up): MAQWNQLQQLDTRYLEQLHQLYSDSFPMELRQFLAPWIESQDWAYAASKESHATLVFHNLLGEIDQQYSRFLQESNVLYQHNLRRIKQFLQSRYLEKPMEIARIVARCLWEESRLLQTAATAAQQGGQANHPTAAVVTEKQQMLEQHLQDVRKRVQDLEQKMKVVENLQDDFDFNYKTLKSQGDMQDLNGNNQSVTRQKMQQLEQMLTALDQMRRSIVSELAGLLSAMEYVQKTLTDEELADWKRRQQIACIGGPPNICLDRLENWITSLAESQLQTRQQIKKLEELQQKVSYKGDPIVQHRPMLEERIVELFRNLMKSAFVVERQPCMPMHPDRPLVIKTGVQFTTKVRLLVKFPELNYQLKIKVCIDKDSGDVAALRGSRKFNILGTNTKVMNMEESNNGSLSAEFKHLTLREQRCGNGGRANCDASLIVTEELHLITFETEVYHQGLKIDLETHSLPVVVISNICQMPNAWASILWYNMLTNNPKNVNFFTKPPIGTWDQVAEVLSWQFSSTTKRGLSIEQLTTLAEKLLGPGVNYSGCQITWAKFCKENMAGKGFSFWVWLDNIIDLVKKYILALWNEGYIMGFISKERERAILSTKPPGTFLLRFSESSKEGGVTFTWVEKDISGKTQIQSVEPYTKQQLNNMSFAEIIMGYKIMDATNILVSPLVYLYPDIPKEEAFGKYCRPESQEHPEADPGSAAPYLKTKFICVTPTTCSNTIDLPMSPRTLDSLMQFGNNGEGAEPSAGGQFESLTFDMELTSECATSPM

The nature of test [9]: ATG_TA_CIS: Attagene CIS-FACTORIAL HepG2 Assay for human TA Basal Promoter (AID 2282964). Conditions: HepG2 Attagene CIS-factorial TA basal promoter reporter; actives raise or lower the signal. The procedure, abridged:
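Steps: transfect HepG2 with MRTUs; dose 24 h; isolate RNA, DNase-treat, reverse-transcribe; PCR and FAM-label reporter cDNA; digest with HpaI 2h at 37 C; run capillary electrophoresis. Activity fitted both directions against DMSO.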

The nature of test [10]: ATG_TCF_b_cat_CIS: Attagene CIS-FACTORIAL HepG2 Assay for human T-Cell-Factor with beta-catenin (TCF/b-cat) (AID 2282965). The note with it: HepG2 TCF/beta-catenin cis-reporter transcription, actives raise or lower the signal. The procedure, abridged:
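Measured: reporter mRNA in HepG2 transiently transfected with cis-promoter reporter units, 24 h after chemical addition. Fitting was bidirectional, DMSO as negative control.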

The structures appear in SMILES notation. Calls of active or inactive are those of the source. Rule for the calls: active = hit-call score of the fitted dose curve at least 0.9, where 1 is the maximum; inactive = score below 0.9.

Sequence of Paired box protein Pax-6 (Homo sapiens) (P26367 whole entry, looked up): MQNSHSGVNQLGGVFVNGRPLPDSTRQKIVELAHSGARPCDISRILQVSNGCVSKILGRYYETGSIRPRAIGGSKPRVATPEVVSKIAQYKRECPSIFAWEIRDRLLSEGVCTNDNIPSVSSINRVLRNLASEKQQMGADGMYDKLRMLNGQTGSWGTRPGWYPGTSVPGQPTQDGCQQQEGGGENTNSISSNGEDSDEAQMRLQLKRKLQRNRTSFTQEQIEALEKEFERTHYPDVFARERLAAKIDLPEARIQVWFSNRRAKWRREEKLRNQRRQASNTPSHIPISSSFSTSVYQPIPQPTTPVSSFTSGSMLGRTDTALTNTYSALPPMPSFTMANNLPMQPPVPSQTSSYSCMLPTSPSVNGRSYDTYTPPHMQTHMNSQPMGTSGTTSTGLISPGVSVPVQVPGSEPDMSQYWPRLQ

Consider `CCCCN1C(=O)[C@@H]([C@H](O)C2CCCCC2)NC(=O)C12CCN(Cc1ccc(Oc3ccc(C(=O)O)cc3)cc1)CC2`, for which the call in [1], in test [4], in test [5], in test [6], in [7] and in test [8] was inactive. Also, the half-maximal activity concentration (AC50) (commonly the midpoint of the concentration-response curve, whichever way the signal moves) in test [2] was 93.5 µM (active); in test [3], 54 µM (active); in [9], 31.7 µM (active); in test [10] it was 52.5 µM (active).
On to `CCCCC(CC)C(=O)OCCOCCOCCOC(=O)C(CC)CCCC` (centres undefined), for which the result in test [1], in test [3], in test [4], in test [5], in test [6] and in [8] was inactive. Further, the result in test [9] and in test [10] was inactive. For the same molecule, the half-maximal activity concentration (AC50) in test [2] was 27.5 µM (active).
For `OCCC(F)(F)C(F)(F)C(F)(F)C(F)(F)F`, the call in test [1], in [2], in test [3], in test [4], in test [5] and in test [6] was inactive. The result in [8], in test [9] and in [10] was inactive.
On to `CCCCCOC(C)=O`, for which the molecule was called inactive in test [1], in test [2], in [3], in test [4], in [5] and in test [6]. Also, the outcome in test [8], in test [9] and in test [10] was inactive.
As to `C[Si](C)(C)C(F)(F)C(F)(F)C(F)(F)F`, the call in [1], in test [2], in [3], in [4], in test [5] and in [6] was inactive. Moreover, the call in test [7], in test [8], in test [9] and in test [10] was inactive.
`S=P(N1CC1)(N1CC1)N1CC1`: the molecule was called inactive in test [1], in test [3], in test [4], in test [5], in test [6] and in [8]. In addition, the call in test [9] and in test [10] was inactive. In test [2], the AC50 was 12.1 µM (active) [middle of 4 runs].
Regarding `OC(Cn1cncn1)(Cn1cncn1)c1ccc(F)cc1F`, the result in test [1], in [2], in test [3], in [4], in [5] and in test [6] was inactive. Besides, the result in test [7], in test [8], in test [9] and in [10] was inactive.
For `C=CN1CCCC1=O`, the molecule was called inactive in [1], in test [2], in test [3], in test [4], in test [5] and in [6]. Moreover, the result in [7], in test [8], in [9] and in [10] was inactive.
As to `CCOc1ccc2[nH]cc(C(=O)NCc3ccccc3)c(=O)c2n1`, the molecule was classed as inactive in test [1], in test [3], in [4], in test [5], in [6] and in [7]. For the same molecule, the outcome in test [8], in test [9] and in test [10] was inactive.
As to `NCC(F)(F)C(F)(F)C(F)(F)C(F)(F)F`, the molecule was called inactive in [1], in test [2], in test [3], in test [4], in test [5] and in [6]. Besides, the outcome in test [8], in [9] and in test [10] was inactive.
For the molecule `OCCOCCOCCO`, the molecule was called inactive in test [1], in test [2], in [4], in [5], in [6] and in test [8]. For the same molecule, the molecule was classed as inactive in [9] and in test [10].
On to `COc1cc(C(C)C)c2c(c1)S(=O)(=O)N(COc1cc(=O)n3cccc(OCCN4CCCCC4)c3n1)C2=O`, for which the half-maximal activity concentration (AC50) is 8.11 µM (active) in test [1]; 3.27 µM (active) in test [2]; 8.25 µM (active) in test [4]; 4.26 µM (active) in test [5]; 3.94 µM (active) in [6]; 3.78 µM (active) in [7]. Moreover, in test [10], the AC50 was 4.04 µM (active). The result in test [8] and in test [9] was inactive.
Regarding `Cc1nccn1-c1ccc(Sc2cccc(C3(C(N)=O)CCOCC3)c2)cc1`, the molecule was called inactive in test [1], in [2], in [5], in test [8] and in test [9]. In addition, the concentration at half-maximal activity (AC50) in [4] is 5.29 µM (active); in [6] it was 2.31 µM (active); in test [10], 6.41 µM (active).
Turning to `NC(=O)NN=Cc1ccc([N+](=O)[O-])o1`, the call in [1], in test [2], in [3], in test [4], in test [5] and in test [6] was inactive. In addition, the outcome in [8], in [9] and in [10] was inactive.
Regarding `CCc1cccc(CC)c1N`, the result in test [1], in test [4], in test [5], in test [6], in test [8] and in [9] was inactive. For the same molecule, the call in test [10] was inactive. In addition, the AC50 in [2] is 27.7 µM (active).
`COCc1nnc(-c2ccc[n+]([O-])c2)n1-c1c(Cl)c(Cl)cc2[nH]c(=O)c(=O)[nH]c12`: the call in [1], in test [2], in test [4], in [5], in test [6] and in test [8] was inactive. In addition, the molecule was called inactive in test [9] and in [10].
With `O=C(O)c1cccc(C[C@@H]2COc3ccc(OCc4nc5cc(F)ccc5s4)cc3[C@@H]2O)c1`, the AC50 is 135 µM (active) in test [1] and 37.8 µM (active) in [10]. Besides, the molecule was called inactive in test [2], in test [4], in [5], in test [6], in test [7] and in test [8]. In addition, the outcome in [9] was inactive.
Regarding `CCCCCCCC/C=C\CCCCCCCC(=O)OC[C@@H](O)[C@H]1OC[C@H](O)[C@H]1O`, the molecule was classed as inactive in test [1], in [3], in test [4], in [5], in test [6] and in test [7]. Also, the call in test [8], in test [9] and in test [10] was inactive.
Regarding `CC(C)c1nnc2ccc(-c3ocnc3-c3cc(F)ccc3F)cn12`, the outcome in test [1], in [3], in test [4], in [5], in test [7] and in test [8] was inactive. For the same molecule, the molecule was called inactive in test [9] and in test [10]. For the same molecule, the AC50 in [6] was 125 µM (active).
As for `OC[C@H]1O[C@@](CO)(O[C@H]2O[C@H](CO)[C@@H](O)[C@H](O)[C@H]2O)[C@@H](O)[C@@H]1O`, the molecule was called inactive in test [1], in test [3], in test [4], in test [5], in [6] and in [7]. The molecule was called inactive in test [8], in [9] and in test [10].
With `O=C(NO)C1(NS(=O)(=O)c2ccc(Oc3ccc(F)cc3)cc2)CCOCC1`, the molecule was classed as inactive in test [1], in test [2], in test [3], in [4], in [5] and in test [6]. The call in [8], in test [9] and in test [10] was inactive.

These data come from PubChem BioAssay (EPA / NIEHS).
